Hits are enriched below; roughly 12% of the tested compounds scored in any of these assays.
BAZ2B block: inhibitors of human BAZ2B bromodomain; Q9UIF8; AlphaScreen BAZ2B-H3K14Ac peptide displacement; Potency, µM (titrated, usually from 114 µM), for inactives: top-dose activity change, negative = inhibition, most hits filed as inhibitors; 4.4% of 360,000 active; note: potency is the fitted concentration of half-maximal effect; % is set by controls: 0 for no effect and ±100 for the full control effect; nearly all actives have a fitted effect of over 60% in size
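Multi-concentration screen (max 110 uM) measuring displacement of acetylated histone H3 peptide from BAZ2B by AlphaScreen, using 50 nM protein, 50 nM peptide and 10 ug/mL streptavidin donor plus Ni-chelate acceptor beads.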
PLK1 PBD inh: inhibitors of human PLK1 polo-box domain binding | P53350 | Plk1 PBD binding of FITC phosphopeptide, fluorescence polarization | Potency, µM, inactives show max response, negative = inhibition, actives largely listed as inhibitors | 2.8% of 360,000 active | AID 720504; note: potency is the fitted concentration of half-maximal effect; series mostly up to about 57 µM; % is set by controls: 0 for no effect and ±100 for the full control effect; nearly all actives have a fitted effect of over 65% in size
JMJD2A Tudor inh: inhibitors of human JMJD2A Tudor domain; O75164; AlphaScreen JMJD2A-Tudor / H3K4me3 peptide binding; Potency, µM (highest dose often 114 µM), for the others: at the top dose activity change, negative = inhibition, usual class: inhibitors; 4.4% of 390,000 active; AID 504339; note: potency is the fitted concentration of half-maximal effect; % is set by controls: 0 for no effect and ±100 for the full control effect; nearly all actives have a fitted effect of over 50% in size
PI5P4Ka inh: blocks human PI5P4K alpha kinase activity; PI5P4Kalpha enzyme, ADP-Glo luminescence, 60 min; active compounds read low; max response, %; P48426; AID 652105; 1.2% of 330,000 active; active = max response of -50% or lower; inconclusive = between -30% and -50%; inactive = -30% or higher; note: value at the top dose of about 77 µM; % is set by controls: 0 for no effect and ±100 for the full control effect
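Single end-point luminescence (ADP-Glo) quantified ADP from PI5P4Kalpha turnover; ATP 5 microM final, 1 h at RT, 0.1% CHAPS and 0.28 mM EGTA in HEPES pH 7.4.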
G9a block: blocks human histone lysine methyltransferase G9a; 8.8% of 350,000 active; Potency, µM (series often up to 102 µM), for the others: at the highest dose activity, negative = inhibition, hits mostly inhibitors; G9a H3K9 monomethylation, AlphaScreen, 2 h; AID 504332; note: potency is the fitted concentration of half-maximal effect; % is set by controls: 0 for no effect and ±100 for the full control effect; nearly all actives have a fitted effect of over 75% in size
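Signal arises when biotinylated H3K9 peptide, once monomethylated, bridges streptavidin donor and antibody-captured acceptor beads. Enzyme at 20 nM was preincubated 15 min with test compounds; peptide 500 nM and SAM 20 uM then reacted for 2 h.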
HP1b binding inh: blocks HP1-beta chromodomain binding to methylated histone tails. P83916. AlphaScreen HP1-beta / biotin-H3K9me3 peptide binding. Potency, µM (top dose mostly 114 µM), inactives show top-dose activity change, negative = inhibition, hits mostly inhibitors. 0.56% of 390,000 active. AID 540317; note: potency is the fitted concentration of half-maximal effect; nearly all actives have a fitted effect of over 70% in size
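AlphaScreen: HP1-beta (50 nM) preformed 30 min with biotin-H3(1-18)K9me3 peptide (50 nM) in PBS pH 7.4, 0.01% Tween-20. Compound added for 30 min at RT, then streptavidin donor/nickel chelate acceptor beads (10 ug/mL) for 30 min.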
Active calls of the source: *; [ ] = remark or other dose. Unless noted, calls come from the whole dose curve; as a rule, active = well fitted curve in the direction sought with a large enough effect; inconclusive = small, poorly fitted or top-dose-only effect, or another doubt; inactive = no such curve, though single readings can be large; an effect the other way counts as inactive or inconclusive.

Screening Cc1ccc(N=C2c3ccccc3C(=O)C2[N+](=O)[O-])cc1C (stereo unspecified) returned BAZ2B block -27%, PLK1 PBD inh -10%, JMJD2A Tudor inh -27%, PI5P4Ka inh -17, G9a block 40µM* and HP1b binding inh 17%.
Screening CCCCCc1c2c(cc(O)c1C(=O)O)OC(=O)c1cc(C(=O)CCCC)c(OC)cc1O2 returned PLK1 PBD inh 21µM*, JMJD2A Tudor inh inconclusive, PI5P4Ka inh -24 and HP1b binding inh 5%.
`Cc1c(NC(=O)C(C)(C)Oc2ccc(Cl)cc2)cccc1-c1nc2ncccc2o1` gave BAZ2B block -6%, JMJD2A Tudor inh -27%, G9a block 6%[59 µM] and HP1b binding inh 15%.
COc1cc(OC)cc(C(=O)OCC(=O)NCc2ccco2)c1 was read as BAZ2B block 50µM*, PLK1 PBD inh -18%, JMJD2A Tudor inh inconclusive, PI5P4Ka inh -6, G9a block inconclusive and HP1b binding inh -7%.
O=C1CC(N2CCN(S(=O)(=O)c3ccc([N+](=O)[O-])cc3)CC2)C(=O)N1c1ccccc1F (stereo unspecified) was read as BAZ2B block -5%, PLK1 PBD inh -2%, JMJD2A Tudor inh -20%, PI5P4Ka inh -2, G9a block 3%[12.7 µM] and HP1b binding inh 31%.
COc1ccc(CCN(C)C/C=C/c2ccccc2)cc1OC was read as BAZ2B block inconclusive, PLK1 PBD inh -1%, JMJD2A Tudor inh 28µM*, PI5P4Ka inh 1, G9a block 50µM* and HP1b binding inh inconclusive.
O=C(CSc1ccc2nnc(-c3cccnc3)n2n1)NCC1CCCO1 (stereo unspecified) was read as BAZ2B block 1%, PLK1 PBD inh -3%, JMJD2A Tudor inh -4%, PI5P4Ka inh -4, G9a block inconclusive and HP1b binding inh 55%.
Screening COc1ccccc1NC(=O)COC(=O)c1ccc2c(c1)OCCO2 returned BAZ2B block -3%, PLK1 PBD inh -9%, JMJD2A Tudor inh -15%, PI5P4Ka inh 10, G9a block 0%[12.7 µM] and HP1b binding inh 17%.
For COc1ccc(CC(C)N2CCN(Cc3ccccc3)CC2)c(OC)c1 (stereo unspecified) the results were BAZ2B block -32%, PLK1 PBD inh -5%, JMJD2A Tudor inh inconclusive, G9a block -51%[59 µM] and HP1b binding inh 28%.
CCn1c2c(c(C)cc1=O)C(=O)CC(C)(C)C2 was read as BAZ2B block 8%, PLK1 PBD inh 3%, JMJD2A Tudor inh 5%, PI5P4Ka inh 2, G9a block 10%[59 µM] and HP1b binding inh 38%.
COc1cc(/C=C2/C(=O)ON=C2C)cc(Cl)c1O was read as BAZ2B block 56µM*, PLK1 PBD inh 15%, JMJD2A Tudor inh -24%, PI5P4Ka inh -59*, G9a block 35µM* and HP1b binding inh -11%.
Screening O=C(N/N=C/c1cccc([N+](=O)[O-])c1)C1COc2ccccc2O1 (stereo unspecified) returned BAZ2B block 10%, PLK1 PBD inh -30%, JMJD2A Tudor inh 0%[11.4 µM], PI5P4Ka inh 12, G9a block -37% and HP1b binding inh 25%.
`COC(=O)C1=C(CN2CCc3ccccc32)NC(=O)NC1c1cc(C)ccc1C` (stereo unspecified) gave BAZ2B block 50µM*, PLK1 PBD inh -13%, JMJD2A Tudor inh inconclusive, PI5P4Ka inh 3, G9a block inconclusive and HP1b binding inh 6%.
`C=C(C)CSc1nc2sc3c(c2c(=O)n1Cc1ccccc1)CC(C)(CC)OC3` (stereo unspecified) gave BAZ2B block 2%, JMJD2A Tudor inh -5%, G9a block 3%[59 µM] and HP1b binding inh 34%.
COc1ccc(CN2CCN(c3ccccc3OC)CC2)c(OC)c1 was read as BAZ2B block inconclusive, PLK1 PBD inh -2%, JMJD2A Tudor inh 20µM*, PI5P4Ka inh -1, G9a block -9%[0.501 µM] and HP1b binding inh -33%.
CC(C)(C)C(=O)NC(=S)Nc1ccc(Cc2ccncc2)cc1 was read as BAZ2B block -35%, PLK1 PBD inh -21%, JMJD2A Tudor inh inconclusive, PI5P4Ka inh -4, G9a block 35µM* and HP1b binding inh -15%.
Screening COc1ccccc1-c1sc2cc3c(cc2c1-c1ccc(OCCN2CCOCC2)cc1)OCO3 returned PLK1 PBD inh -3%, JMJD2A Tudor inh 50µM*, PI5P4Ka inh 48 and HP1b binding inh -24%.
Screening CCC(=O)C1CCCN(C(=O)c2ccc(OC3CCN(C(=O)CCOC)CC3)cc2)C1 (stereo unspecified) returned BAZ2B block 1%, PLK1 PBD inh 0%, JMJD2A Tudor inh 3%, PI5P4Ka inh -1, G9a block 11% and HP1b binding inh 23%.
`CCCC(C)C(=O)Nc1ncc(S(=O)(=O)c2ccc([N+](=O)[O-])cc2)s1` (stereo unspecified) gave BAZ2B block -29%, PLK1 PBD inh -10%, JMJD2A Tudor inh -20%, PI5P4Ka inh 3, G9a block -6% and HP1b binding inh 8%.
COc1ccc(CN2CCNC(=O)C2CC(=O)N(C)CC2CCOCC2)cc1C (stereo unspecified) was read as BAZ2B block -23%, PLK1 PBD inh -1%, JMJD2A Tudor inh -17%, PI5P4Ka inh 7, G9a block 79µM* and HP1b binding inh 29%.
For COc1ccc(C(=S)N2CCOCC2)cc1OS(=O)(=O)c1ccccc1[N+](=O)[O-] the results were BAZ2B block -13%, PLK1 PBD inh inconclusive, JMJD2A Tudor inh -29%, PI5P4Ka inh 2, G9a block 3.2µM* and HP1b binding inh inconclusive.
Screening CN(Cc1ccccc1)C(=O)COC(=O)/C=C/c1ccco1 returned PLK1 PBD inh -18%, JMJD2A Tudor inh inconclusive, PI5P4Ka inh inconclusive, G9a block 35µM* and HP1b binding inh inconclusive.
`CCCc1ccc(OCc2ccc(C(=O)Nc3ccccc3C(=O)OC)o2)cc1` gave BAZ2B block 11%, JMJD2A Tudor inh 37%, G9a block 65%[59 µM] and HP1b binding inh 68%.
For CCOc1ccc(CCNC(=O)c2ccc(C)c(S(=O)(=O)N3CCOCC3)c2)cc1OCC the results were PLK1 PBD inh inconclusive, JMJD2A Tudor inh -11%, PI5P4Ka inh -3 and HP1b binding inh 21%.
For Cc1ccc(C(=O)NCCc2csc(-c3cccc(F)c3)n2)cc1C the results were BAZ2B block -4%, JMJD2A Tudor inh -9%, G9a block 19%[59 µM] and HP1b binding inh 14%[57 µM].
Screening Cc1[nH]c2ccccc2c1-c1nc(N)sc1C returned BAZ2B block inconclusive, PLK1 PBD inh inconclusive, JMJD2A Tudor inh -23%, PI5P4Ka inh -4, G9a block 71µM* and HP1b binding inh 7%.
